Source: PubChem (The Scripps Research Institute Molecular Screening Center)
Sampled rows, rich in hits. Any-hit rate of the full collection: about 2.8%.
PAFAH2 inh: PAFAH2 (human) inhibition. Q99487. recombinant PAFAH2, FP-rhodamine activity probe, fluorescence polarization. inhibition, % at 3.39 µM. actives 0.99% (n = 340,000). AID 492956;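 active = inhibition above the mean over all tested compounds plus 3 SD, cut at about 30% in these data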;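 note: inhibitors block probe labeling of enzyme so polarization drops; 0% = enzyme with DMSO and 100% = wells lacking PAFAH2 protein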
PAFAH1B3 inh: inhibitors of human PAFAH1B3; actives 0.28% (n = 340,000); AID 492972; inhibition, % at 3.39 µM; recombinant PAFAH1B3, FP-rhodamine probe, fluorescence polarization; Q15102;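 active = inhibition above the screen-wide average of all tested compounds plus 3 SD, cut at about 25% in these data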;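 note: 0% = enzyme with DMSO only and 100% = wells lacking PAFAH1B3 protein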
Target sequence (Q15102 whole entry, looked up): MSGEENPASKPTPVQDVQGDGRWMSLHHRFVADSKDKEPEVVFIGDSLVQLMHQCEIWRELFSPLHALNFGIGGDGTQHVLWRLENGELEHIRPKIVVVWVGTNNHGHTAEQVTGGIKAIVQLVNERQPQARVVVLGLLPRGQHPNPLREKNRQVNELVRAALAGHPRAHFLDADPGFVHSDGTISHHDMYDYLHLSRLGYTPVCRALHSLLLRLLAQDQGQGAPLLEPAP
DAGLB inhibitor: blocks human DAGLB lipase activity | Q8NCG7 | HEK293T DAGLB membrane lysate, EnzChek fluorogenic substrate | inhibition, % at 5.17 µM | actives 0.059% (n = 340,000); in the data active = inhibition above about 34%;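 note: 0% = enzyme with vehicle and 100% = wells lacking enzyme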
HTRA1 inhibitor: blocks human HTRA1 serine peptidase | recombinant HTRA1, FP-rhodamine activity-based probe, fluorescence polarization | actives 0.5% (n = 340,000) | AID 504803 | Q92743 | inhibition, % at 5.96 µM; in the data active = inhibition above about 36%;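 note: 0% = enzyme with DMSO and 100% = wells lacking enzyme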
pPAFAH FP inh: inhibitors of human plasma PAF acetylhydrolase (pPAFAH). Q13093. recombinant pPAFAH, FP-rhodamine probe fluorescence polarization. inhibition, % at 3.39 µM. actives 1.5% (n = 330,000). AID 463082;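 active = inhibition above the mean inhibition across the screen plus 3 SD, cut at about 25% in these data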;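 note: inhibitors block binding of the rhodamine activity-based probe so polarization drops; 0% = enzyme with DMSO and 100% = wells lacking pPAFAH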
PAFAH1B2 FP inh: inhibitors of human PAFAH1B2. P68402. recombinant PAFAH1B2, FP-rhodamine activity probe, fluorescence polarization. inhibition, % at 3.39 µM. actives 1.2% (n = 340,000);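 active = inhibition above the mean of all tested compounds plus 3 SD, cut at about 24% in these data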;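 note: 0% = enzyme with DMSO and 100% = wells lacking PAFAH1B2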
Target sequence (P68402 whole entry, looked up): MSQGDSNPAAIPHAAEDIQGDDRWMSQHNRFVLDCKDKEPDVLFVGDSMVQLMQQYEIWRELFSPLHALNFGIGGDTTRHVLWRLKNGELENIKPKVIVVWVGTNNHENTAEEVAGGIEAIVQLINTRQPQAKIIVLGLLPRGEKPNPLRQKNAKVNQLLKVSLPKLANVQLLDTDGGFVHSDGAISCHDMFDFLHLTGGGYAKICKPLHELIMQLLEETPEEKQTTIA
The depositor's hits bear a star; x = not tested or not shown.

SMILES	PAFAH2 inh	PAFAH1B3 inh	DAGLB inhibitor	HTRA1 inhibitor	pPAFAH FP inh	PAFAH1B2 FP inh
CCn1cc(CCC(=O)NC2CCCC2)c2ccccc21	7	7	-1	0	8	4
Cc1cc(C)cc(NS(=O)(=O)c2ccc(NC(=O)C3CCCCC3C(=O)O)cc2)c1 (stereo not drawn)	-3	-8	6	-6	28*	-1
Cc1nc(C)c(C(=O)OCC(=O)NCCc2ccc(S(N)(=O)=O)cc2)s1	9	9	-4	-3	1	1
COc1cc(OC)cc(C(=O)OCC(=O)Nc2cccc(S(=O)(=O)NC3=NCCCCC3)c2)c1	-7	8	-4	4	2	8
O=C1CC(c2ccco2)CC(O)=C1C=Nc1cc(Cl)ccc1Cl (stereo not drawn)	6	1	-2	7	19	4
O=C(Cc1c(C(=O)O)[nH]c2ccccc12)NCCN1CCN(c2cccc(Cl)c2)CC1	1	9	4	-15	5	25*
COc1ccc(-c2sc3ccc(N4CCOCC4)cc3c2C#CC(C)(C)O)cc1	5	-2	-2	8	10	-2
C[C@@H](C(=O)OCC(=O)c1ccc(F)c(F)c1)N1C(=O)C2CCCCC2C1=O (stereo partly drawn)	20	3	-3	-7	28*	3
CCc1nnc(NC(=O)CC23CC4CC(CC(Br)(C4)C2)C3)s1	2	10	-1	-5	9	27*
Cc1ccc(S(=O)(=O)N2[C@@H](c3ccc(Br)cc3)C(C(=O)O)=CC[C@H]2c2ccc(C(C)C)cc2)cc1	15	-2	9	-139	16	89*
Cc1ccc(S(=O)(=O)N2[C@@H](c3ccc(C(C)(C)C)cc3)C(C(=O)O)=CC[C@H]2c2ccc(C(C)C)cc2)cc1	2	2	17	-134	11	83*
O=C(Cc1ccc(F)cc1)N/N=C/c1ccc(-c2ccc(Cl)c(C(=O)O)c2)o1	1	6	2	-7	7	2
Nc1nn(S(=O)(=O)c2ccccc2)cc1-c1ccc([N+](=O)[O-])cc1	-1	0	-1	-7	5	32*
CCOC(=O)C/C(C)=N\Nc1nc(-c2ccccc2)cs1	3	4	7	6	26*	1
O=C(OCc1c(-c2ccccc2)ncc2ccccc12)c1ccco1	2	6	-2	0	32*	5
CC1(OC(=O)c2ccco2)C(=O)C=C2C=C(c3ccc(C#N)cc3)OC=C2C1=O (stereo not drawn)	x	x	x	x	52*	x
O=C(O)CCc1nc(-c2ccccc2Cl)no1	-6	0	2	5	5	-1
COc1ccc(C(=O)N/C(=C\c2cn(S(=O)(=O)N(C)C)c3ccccc23)C(=O)N2CCN(C)CC2)cc1OC	x	x	0	-2	x	x
CC(=O)Nc1ccc(Nc2nc3ccccc3nc2NS(=O)(=O)c2ccc(Cl)c([N+](=O)[O-])c2)cc1	52*	31*	14	32	x	23
O=S(=O)(Nc1ncnc2sc3c(c12)CCC3)c1ccc(Cl)s1	10	4	7	-9	16	7
CCCC(=O)Nc1nnc(S(=O)(=O)N(CC)c2ccccc2)s1	2	-1	-1	11	2	10
CC1(C)NC(=O)N(CCCOc2ccc(Br)cc2Cl)C1=O	-1	9	-3	-1	7	7
O=c1[nH]c(CN2CCN(c3ccc([N+](=O)[O-])cc3)CC2)nc2ccsc12	-5	-3	1	8	10	32*
CN1CSC2=C(C#N)C(c3cccc(OCc4ccccc4)c3)CC(=O)N2C1 (stereo not drawn)	32*	7	4	-30	16	7
COc1ccc(CC(=O)N(C)c2ccccc2)cc1S(=O)(=O)N1CCOCC1	x	x	3	6	x	x
SMILES	PAFAH2 inh	PAFAH1B3 inh	DAGLB inhibitor	HTRA1 inhibitor	pPAFAH FP inh	PAFAH1B2 FP inh
CC1(OC(=O)c2ccc(Cl)nc2)C(=O)C=C2C=C(c3ccc(C#N)cc3)OC=C2C1=O (stereo not drawn)	x	x	x	x	42*	x
COc1cccc2c1nc(C)c1cc(C)oc12	-4	3	0	-3	-4	-2
COC1=C(Br)C(=O)c2ncccc2C1=O	48*	58*	-16	18	x	17
CCOc1ccc(NS(=O)(=O)c2ccc(C(=O)N3CCCC3)cc2)cc1	-5	4	-2	-13	25*	1
O=c1cc(CO)occ1OCc1ccccc1	5	8	-1	-1	0	9
Oc1oc(-c2ccccc2)nc1C=Nc1cccc2ccccc12	18	10	-5	-28	5	4
O=C(NCc1ccccn1)c1ccc(OC2CCN(Cc3cccs3)CC2)cc1	-4	2	-2	1	0	-2
Cc1cc2ccccc2n1CCNC(=O)Cc1ccccc1	6	-6	2	35	7	2
O=C(COC(=O)c1ccc(OC(F)(F)F)cc1)Nc1ncccn1	15	-1	2	-2	25*	1
O=C(NCc1ccc(Cl)cc1)c1ccc2ccccc2n1	-2	5	-7	-22	-1	9
C=CCNC(=O)CSc1ccc(Cl)cc1	-7	0	-1	6	3	29*
COc1ccc(C2=CC3=CC(=O)C(C)(O)C(=O)C3=CO2)cc1 (stereo not drawn)	x	x	x	x	38*	x
N#Cc1c(NC(=O)CSc2ncnc3sccc23)oc(-c2ccco2)c1-c1ccco1	22	16	5	-1	33*	3
COc1ccc(NC(=S)NC(NC(=O)CCl)C(Cl)(Cl)Cl)c([N+](=O)[O-])c1 (stereo not drawn)	12	5	7	42*	-4	-1
COc1cc(NS(=O)(=O)c2c(C)[nH]c(C)c2C(=O)N2CCCCC2)cc(OC)c1OC	6	3	1	-3	-2	-3
COc1cc(S(=O)(=O)Nc2ccc(Br)cc2)ccc1N	-1	6	3	-1	25*	7
CC1CCC(NC(=O)CNC(=O)c2cccs2)CC1 (stereo not drawn)	7	11	2	6	2	2
O=C(N/N=C/c1cc(Br)cc(Br)c1O)c1ccncc1	x	x	x	x	6	x
O=S(=O)(Nc1ncnc2sc3c(c12)CCC3)c1cc(F)ccc1F	0	6	5	7	30*	3
Brc1ccc(CSc2nccn2-c2ccccc2)cc1	13	5	-8	-20	0	24*
Cc1nnc(NC(=O)CSc2nnc(CC(=O)Nc3ccccc3C)n2C)s1	-2	11	-1	2	-3	3
